Data published in PubChem BioAssay (Tox21).
Inconclusive results are not listed. Unmarked numbers belong to inactive results. Calls follow the shape of the dose curve; as a rule, active = well fitted cell-killing curve with a large enough effect in the repeat runs; inconclusive = weak or mixed curves, or effect the other way; inactive = no such curve, though single readings can be large or run the other way.

experiment: qHTS assay to identify small molecule agonists of the estrogen receptor alpha (ER-alpha) signaling pathway in the presence of an antagonist - cell viability counter screen (AID 1259386); conditions: VM7Luc4E2 viability, CellTiter-Fluor fluorescence, 22 h; series mostly up to 92.4 µM; activity change, negative = cytotoxicity: at the top concentration;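 also: cells exposed to compounds for 22 h at 37 °C before the viability read; nearly all actives have a fitted effect of over 30% in size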
Excerpt: National Center for Advancing Translational Sciences [NCATS]
NIH Chemical Genomics Center [NCGC]
U.S. Environmental Protection Agency [EPA]
National Institutes of Environmental Health Sciences [NIEHS]
National Toxicology Program [NTP]
U.S. Food and Drug Administration [FDA]
Estrogen receptor (ER), a member of nuclear hormone receptor plays an important role in development, metabolic homeostasis and reproduction. Two subtypes of ER, ER-alpha and ER-beta, have similar expression patterns with some uniqueness in both types. Endocrine disrupting chemicals (EDCs) and their interactions with steroid hormone receptors like ER causes disruption of normal endocrine function. Therefore, it is important to understand the effect of environmental chemicals in ER signaling pathway. For identifying ER agonists, VM7Luc4E2 cell line has been used in the current assay.
VM7Luc4E2 cell line (provided by Denison MS, University of California) endogenously expresses full-length ER-alpha and is stably transfected with a plasmid containing four estrogen responsive elements (ERE) upstream of a luciferase reporter gene. This current screening for measuring luciferase reporter gene activity using VM7Luc4E2 cells against Tox21 10K library collection is a confirmation study on agonist mode screening in presence of ER-antagonist (ICI-182,780) at 10.0nM final concentration. The cytotoxicity of the compounds was tested in parallel by measuring the cell viability using CellTiter-Fluor assay system (Promega, Madison, WI) in the same wells.
Tox21 Assay Protocol Summary:
VM7Luc4E2 cells were cultured in phenol red free assay medium containing 10% charcoal stripped FBS for 5 days prior to the assay. The cells were dispensed at 4,000 cells in 4uL of assay medium per well into white wall/solid-bottom 1536-well plates (Corning Life Sciences, Corning, NY) using a Multidrop Combi (Thermo Fisher Scientific Inc., Waltham, MA) dispenser. After the assay plates were incubated at 37C and 5% CO2 for 24hr, 1uL of 10.0nM (final concentration) ICI-182,780 or assay buffer was added using two separate tips of Flying Reagent Dispenser (FRD, Aurora Discovery, San Diego, CA). Then 23nL of compounds dissolved in DMSO at 15 concentrations and positive controls or DMSO only was transferred to the assay plates by a Pintool station (Wako, San Diego, CA). The assay plates were incubated at 37C and 5% CO2 for 22hr. After 21hr incubation at 37C, 1uL/well CellTiter-Fluor reagent (Promega Corporation, Madison, WI) was added to each well using FRD and after 1hr incubation at 37C and 5% CO2, the fluorescence signal was measured on ViewLux plate reader (PerkinElmer, Shelton, CT).
% is scaled to controls: 0 for no effect and ±100 for the full control effect.

SMILES	activity change, negative = cytotoxicity
NC(=O)c1c(Cl)cccc1Cl	1.86%
CCCOCC(C)OCC(C)O (stereo not given)	2.42%
Nc1[nH]c(=O)ncc1F	3.79% [at 42.5 µM]
CCCCCCC(CCCCCCCCCCC(=O)OCC(COC(C)=O)OC(C)=O)OC(C)=O (stereo not given)	4.48% [at 42.5 µM]
CCCc1ccccc1O	-0.392%
CC/C=C\CCCCO	0.367%
CO	-1.06%
O=C1C(CCS(=O)c2ccccc2)C(=O)N(c2ccccc2)N1c1ccccc1 (stereo not given)	0.786% [at 42.5 µM]
CC(C)c1cccc(O)c1	-0.923%
Cc1nccn1CC1CCc2c(c3ccccc3n2C)C1=O (stereo not given)	1.5% [at 42.5 µM]
C=C(C)C(=O)NCCC[N+](C)(C)C	-2.43%
COC(C(=O)O)c1ccccc1 (stereo not given)	0.769%
[O-][N+](=Nc1ccccc1)c1ccccc1	-4.3%
COc1nc(C)nc(N)n1	2.29%
CCOC(=O)Nc1ccc2c(c1)N(C(=O)CCN1CCOCC1)c1ccccc1S2	-3.66% [at 42.5 µM]
CCN1CCCC1CNC(=O)c1cc(S(N)(=O)=O)ccc1OC (stereo not given)	-4.9%
CC1CCN(CCCC(=O)c2ccc(F)cc2)CC1	-1.13% [at 42.5 µM]
CCCCCCC(=O)OCC	0.983%
Nc1ncnc2c1ncn2Cc1c(F)cccc1Cl	0.699% [at 42.5 µM]
CN(C)N=Nc1ccccc1	3.81%

SMILES	activity change, negative = cytotoxicity
COCc1ccc(COC)cc1	2.28%
O=Cc1ccccc1[N+](=O)[O-]	0.261%
OCC(O)[C@@H](O)[C@H](O)[C@H](O)CO[C@H]1O[C@H](CO)[C@@H](O)[C@H](O)[C@H]1O (stereo not given in full)	-3.34%
COc1ccc(NC(C)=O)cc1	0.772%
CN(C)C(=O)C(CCN1CCC(O)(c2ccc(Cl)cc2)CC1)(c1ccccc1)c1ccccc1	-8.66% [at 42.5 µM]
CN(C)C(=O)Nc1ccccc1	6.1%
COc1cc(C)cc(O)c1	-0.274%
Fc1ccccc1-c1ccccc1	0.11%
COc1cccc(Br)c1	2.73%
CCCc1ccc(N)cc1	3.68%
C=CC(=O)N1CCOCC1	-4.38%
C=CCn1c(=O)n([C@@H]2O[C@H](CO)[C@@H](O)[C@H]2O)c2nc(N)[nH]c(=O)c21	0.35% [at 42.5 µM]
Oc1ccc2c(c1)OC[C@@H](N1CCC(O)(c3ccc(F)cc3)CC1)[C@H]2O	3.11% [at 42.5 µM]
O=C(O)c1ccccc1-c1ccc(C(F)(F)F)cc1	4.06% [at 42.5 µM]
CCCCCCCCCCCCI	-0.945%
CC1=CC(=O)CCC1	2.85%
CC(C)(O)Cc1ccccc1	-0.895%
O=S(=O)(c1cccc2cnccc12)N1CCCNCC1	4.43% [at 42.5 µM]
CCOC(=O)Cn1c(=O)sc2cccc(Cl)c21	-7.53%
CO[Si](CCCNCCC[Si](OC)(OC)OC)(OC)OC	0.13%
